# In the library only some 7.3% were active in any assay of this set; here they are far more common.
# Tau fibril ThT = tau fibrillization inhibition (ThT binding). P10636. recombinant tau K18 P301L, heparin-induced fibrillization, ThT fluorescence. Potency, µM (top dose mostly 57.4 µM), inactives show at the top dose activity, negative = inhibition, hits mostly inhibitors. 2.1% of 270,000 active. AID 1460; note: nearly all actives have a fitted effect of over 55% in size
# Target sequence (P10636 561-689 P618L limits assumed): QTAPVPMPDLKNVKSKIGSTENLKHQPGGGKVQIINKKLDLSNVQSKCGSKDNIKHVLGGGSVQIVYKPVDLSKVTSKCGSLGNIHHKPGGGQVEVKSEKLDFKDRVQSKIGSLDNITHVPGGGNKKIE
#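 K18 P301L tau (15 uM + 0.24 uM Alexa 594-tagged), heparin 20 uM, NaOAc pH 7, 6 h 37 C; ThT 30 uM, 1 h RT, ex 450/em 510 nm.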
# Tau fluor counter = counter-screen for tau fibril formation inhibitors | tau K18 P301L (four-repeat tau fragment) Alexa594 fluorescence, heparin fibrillization | Potency, µM (titrated, usually from 57.7 µM), for inactives: at the top dose activity change, negative = decrease | 0.93% of 280,000 active | AID 1463; note: nearly all actives have a fitted effect of over 55% in size
#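 Human K18 P301L tau (15 uM unlabeled plus 0.24 uM Alexa 594-labeled, final) in 100 mM sodium acetate pH 7 was mixed with compound and 20 uM heparin and incubated 6 hr at 37 C.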
# Tau FP inhib = inhibitors of human tau fibril formation; P10636; K18 P301L tau heparin fibrillization, Alexa594 FP, 6 h; Potency, µM (top dose mostly 57.7 µM), for the others: top-dose activity, negative = inhibition, hits mostly inhibitors; 0.39% of 280,000 active; note: nearly all actives have a fitted effect of over 55% in size
#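 Compound effects on tau fibrillization are measured by Alexa 594 fluorescence polarization (ex 555, em 632 nm). K18 P301L tau is used at 15 uM with 0.24 uM labeled tracer, and 20 uM heparin induces aggregation over 6 hr at 37 C.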
# RORgamma inh = ROR gamma (mouse) transcription inhibition; P51450; Drosophila S2 Gal4-RORgamma UAS-luciferase reporter, 20 h; Potency, µM (top dose mostly 53.6 µM), for the others: top-dose activity change, negative = inhibition, hits mostly inhibitors; 5.4% of 310,000 active; note: nearly all actives have a fitted effect of over 60% in size
# Target sequence (P51450 whole entry, looked up, the tested form may be a part): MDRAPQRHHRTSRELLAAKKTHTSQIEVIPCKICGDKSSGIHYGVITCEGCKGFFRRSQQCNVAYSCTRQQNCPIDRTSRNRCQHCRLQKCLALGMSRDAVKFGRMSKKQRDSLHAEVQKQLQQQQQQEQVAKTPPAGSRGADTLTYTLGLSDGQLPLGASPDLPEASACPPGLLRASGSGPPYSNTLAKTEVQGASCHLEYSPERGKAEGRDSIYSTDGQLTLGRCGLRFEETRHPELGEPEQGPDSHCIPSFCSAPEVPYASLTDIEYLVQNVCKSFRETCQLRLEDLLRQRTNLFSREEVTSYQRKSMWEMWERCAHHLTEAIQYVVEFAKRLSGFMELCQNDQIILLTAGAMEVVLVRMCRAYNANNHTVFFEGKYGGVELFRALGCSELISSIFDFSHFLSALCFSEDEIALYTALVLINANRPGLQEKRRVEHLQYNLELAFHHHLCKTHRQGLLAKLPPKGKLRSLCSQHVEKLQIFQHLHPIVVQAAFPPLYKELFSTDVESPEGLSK
#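 Stably transfected Drosophila Schneider cells are the test system, with ROR gamma fused to Gal4 and luciferase under UAS control; luminescence is read after 20 hr of 700 uM copper sulfate induction at ambient temperature.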
# Gal4-VP16 FLuc = Gal4-VP16 reporter inhibition counter-screen; Drosophila S2 Gal4-VP16 UAS-luciferase, luminescence, 20 h; Potency, µM (doses to about 53.6 µM), without a hit: at the top dose activity, negative = inhibition, hits mostly inhibitors; 3.5% of 310,000 active; AID 2546;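 note: Gal4-VP16 expression switched on by copper sulfate through the metallothionein promoter; nearly all actives have a fitted effect of over 50% in size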
# * marks the source's active call; other numbers are inactive results; ? = inconclusive; . = no result given; [ ] = remark or other dose. Calls come from the whole dose curve; as a rule, active = well fitted curve in the direction sought with a large enough effect; inconclusive = small, poorly fitted or top-dose-only effect, or another doubt; inactive = no such curve, though single readings can be large; an effect the other way counts as inactive or inconclusive. % is set by controls: 0 for no effect and ±100 for the full control effect; potency is the fitted concentration of half-maximal effect.
SMILES,Tau fibril ThT,Tau fluor counter,Tau FP inhib,RORgamma inh,Gal4-VP16 FLuc
CCOC(=O)c1c(NC(C)=O)sc(C(=O)NC2CCCC2)c1C,.,.,.,22%,-4%
COc1cc([N+](=O)[O-])cc(/C=N/NC(=O)C(C)Nc2ccccc2C)c1O (configuration not stated),?,-17%,2%,0.32µM*,0.5µM*
C/C(=C/c1oc2ccc(O)cc2c1[N+](=O)[O-])N(C)C,4µM*,?,-12%,1%,1%
Cc1ccc(O)c(N=CC2=C(O)c3ccccc3C2=O)c1,25µM*,?,?,4µM*,7.1µM*
CC1CCC(C(C)C)C2=C1C(C#N)(C#N)C(C#N)(C#N)C(c1ccccc1)N2 (configuration not stated),22µM*,?,-10%,?,?
C=CCc1cccc(/C=N/n2cnnc2)c1O,-6%,-1%,4%,7.1µM*,-12%[0.365 µM]
COc1cccc(C(=O)NC(=S)Nc2ccc3oc(=O)ccc3c2)c1,-10%,-9%,-6%,?,?
CCn1c(=O)c2cc(C(=O)NCc3ccc(F)cc3Cl)sc2c2ccccc21,4%,0%,5%,.,.
COc1ccc(CNC(=S)N2CCN(Cc3ccccc3)CC2)cc1,-4%,-19%,-4%,-13%,3%
CCC(C)NC(=O)c1sc2nc3n(c(=O)c2c1C)CCC3 (configuration not stated),0%,-14%,-2%,.,.
O=C(COc1ccc(F)cc1)Nc1nccs1,-8%,-2%,-3%,10µM*,-9%
C=CCc1cccc(C=Nc2ccc(Br)cc2)c1O,-4%,-5%,-4%,5%,-18%
Nc1c(Cl)ncnc1NCc1cccnc1,.,.,.,-24%,9%
CCOC(=O)N1CCc2c(sc3c2c(=O)n(-c2ccc(F)cc2)c(=O)n3CC(=O)c2ccccc2)C1,-9%,-12%,-4%,.,.
CCCCNC(=S)N(C)/N=C/c1ccc(F)cc1,10%,10%,3%,11µM*,?
COc1ccc(NC(=O)c2ccc(CNS(=O)(=O)c3ccc4c(c3)C(C)(C)C(=O)N4C)cc2)cc1,-11%,-20%,-1%,.,.
O=C(N/N=C(\CC(=O)c1cccs1)C(F)(F)F)c1cccnc1,?,-17%,4%,-34%,-4%
CCN(CC(=O)NCc1ccc(F)cc1)Cc1nc2ccccc2c(=O)[nH]1,-1%,1%,-5%,4µM*,10µM*
COc1ccc(/C=C/C(=O)Nc2ccc3nc(N4CCC(C)CC4)cc(C)c3c2)cc1,?,4µM*[quencher],13%,.,.
CC(C)(C)C(=O)OCOP(=O)(COCCn1cnc2c(N)ncnc21)OCOC(=O)C(C)(C)C,.,.,.,-15%[10 µM],-3%
CCc1ccc(C(=O)NC(=S)Nc2ccc(N3CCOCC3)cc2)cc1,?,?,?,5µM*,18µM*
Fc1ccc(NC(=S)Nc2cc(-c3ccccc3)[nH]n2)cc1Cl,6%,-10%,-10%,0.79µM*,1.6µM*
O=C(CSc1n[nH]c(-c2ccc(Cl)cc2Cl)n1)Nc1ccccn1,-18%,-17%,-9%,-48%,8%
CC(C)(C)c1ccc(C(=O)NNC(=S)NCC2CCCO2)cc1 (configuration not stated),-5%,-4%,0%,4µM*,?
O=C(Nc1ccc2c(c1)COC2=O)c1ccc(Cl)c(Cl)c1,.,.,.,-4%,19%
SMILES,Tau fibril ThT,Tau fluor counter,Tau FP inhib,RORgamma inh,Gal4-VP16 FLuc
O=C(CN1C(=O)/C(=C2\SC(=S)N(C3CCS(=O)(=O)C3)C2=O)c2ccccc21)Nc1ccccc1 (configuration not stated),?,?,10%,0.89µM*,-21%
Cc1[nH]n(-c2ccccc2)c(=O)c1/C=N/Nc1nncc(-c2ccccc2)n1,14µM*,?,3%,0.05µM*,0.0022µM*
N#CCCN1CCN(Cc2cc(-c3ccccc3)ccc2O)CC1,-1%,-14%,9%,16%,4%
COc1ccccc1/C=C/C(=O)NC(=S)NCC1CCCO1 (configuration not stated),-12%,-12%,-9%,2.8µM*,?
COc1cccc(NC(=O)CSCc2cc(=O)c3ccc(C)c(C)c3[nH]2)c1,-2%,-4%,-2%,.,.
CC1CCCN(c2ccc3nncn3n2)C1 (configuration not stated),.,.,.,9%,-17%
CCOc1ccccc1NC1=C(Cl)C(=O)N(Cc2ccccc2)C1=O,?,-28%,1%,-10%,14%
O=C(COc1ccc(Cl)cc1)NCC(c1ccco1)S(=O)(=O)c1ccccc1 (configuration not stated),-21%,-22%,-6%,.,.
S=C(NC1CCCCC1)NC1CC2CCC(C1)N2Cc1ccccc1 (configuration not stated),-3%,-7%,1%,-26%,-6%
Clc1cccc(Cl)c1Cn1cnc2c(NCc3ccco3)ncnc21,-3%,-4%,0%,1%,-8%
Cc1nc(C(=O)N2CCC(n3nccc3NC(=O)Nc3ccccc3Cl)CC2)cs1,.,.,.,-1%,0%
CCc1ccc(S(=O)(=O)NC(=S)NC2CCCCC2)cc1,-4%,5%,-3%,3.5µM*,5.6µM*
O=C(O)c1cc(/C=C/c2ccc(N3CCOCC3)cc2)nc2ccccc12,?,-19%,11%,6.3µM*,5µM*
Cc1cccc2cc(/C=N/NC(=O)c3ccccc3O)c(Cl)nc12,?,-26%,-14%,10µM*,?
O=C(NCc1ccco1)c1cc2c(s1)CSC2,28µM*,-18%,?,0%,7%
CCOc1ccc(C2NC(=O)C(C#N)=C(S)N2c2ccc(OC)cc2)cc1OC (configuration not stated),?,-22%,?,20%,-13%
C=CCn1c(-c2cccc3ccccc23)n[nH]c1=S,-9%,-5%,1%,3.5µM*,10µM*
CCOC(=O)c1ccc2c(c1)N(CC(=O)Nc1ccc(CC)cc1)C(=O)c1ccccc1S2,7%,5%,-10%,.,.
OC[C@H](O)[C@H](O)[C@@H](O)[C@@H](O)[C@@H]1SC(c2ccccc2)=NN1c1ccccc1,?,-9%,-2%,8.9µM*,-25%
CC(=O)CSc1nnc(-c2ccc3c(c2)OCO3)o1,-9%,-2%,11%,13µM*,16µM*
COc1cccc(/C=N/NC(=O)CCn2nnc3ccccc32)c1,1%,-2%,4%,?,-3%
COc1ccc(-c2cn3cccc(C)c3n2)cc1F,0%,-1%,3%,-5%,-14%

# Assay outcomes as filed in PubChem BioAssay.
